{
  "source": "PubChem BioAssay AID1347414",
  "about": "(National Center for Advancing Translational Sciences (NCATS), 2020)",
  "note": "Results filed as inconclusive are left out. The source made the active and inactive calls. Calls follow the shape of the dose curve; as a rule, active = well fitted inhibition curve with a large enough effect; inconclusive = small, poorly fitted or top-dose-only effect; inactive = no such curve, though single readings can be large or run the other way. Potency is read from the fitted curve at half-maximal effect.",
  "data": [
    {"assay": "qHTS to identify inhibitors of the type 1 interferon - major histocompatibility complex class I in skeletal muscle: Secondary screen by immunofluorescence; also: nearly all actives have a fitted effect of over 70% in size", "settings": "C25cl48 myoblasts, IFN-b induced HLA-ABC immunofluorescence, 24 h; series mostly up to 49.8 µM", "method_in_brief": "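HLA-ABC immunofluorescence, with nuclear and cell-body stains, was quantified by laser scanning cytometry. Read-out followed 24 h of IFN-beta (4.0 ng/ml) stimulation of C25cl48 human myoblasts with compounds titrated 1:3 over 11 points from 50 uM, with ruxolitinib as inhibitor control.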", "values": [
      {"smiles": "C=C1C(=O)O[C@H]2C[C@H](C)C(/C=C/C(C)=O)=CC[C@H]12", "Potency": "5760 nM (active)"},
      {"smiles": "COc1cc(F)ccc1-c1ncnc(Nc2cccc(CS(C)(=N)=O)c2)n1", "note": "(stereo not given)", "Potency": "814 nM (active)"},
      {"smiles": "O=C(/C=C/c1cccc(S(=O)(=O)Nc2ccccc2)c1)NO", "Potency": "514 nM (active)"},
      {"smiles": "Cc1ccc(C(N)=O)cc1Nc1nccc(-c2cn(C(C)C)c3cnccc23)n1", "Potency": "3330 nM (active)"},
      {"smiles": "C/C=C1\\NC(=O)[C@H]2CSSCCC=C[C@H](CC(=O)N[C@H](C(C)C)C(=O)N2)OC(=O)[C@H](C(C)C)NC1=O", "Potency": "5.8 nM (active)"},
      {"smiles": "Cc1ncsc1-c1ccc([C@H](C)NC(=O)[C@@H]2C[C@@H](O)CN2C(=O)[C@@H](NC(=O)COCCCOCCNC(=O)C[C@@H]2N=C(c3ccc(Cl)cc3)c3c(sc(C)c3C)-n3c(C)nnc32)C(C)(C)C)cc1", "Potency": "145 nM (active)"},
      {"smiles": "O=C1Nc2nc(-c3c(O)cccc3OCC3CC3)cc([C@@H]3CCCNC3)c2CO1", "Potency": "4580 nM (active)"},
      {"smiles": "CCN1CCN(Cc2ccc(NC(=O)Nc3ccc(Oc4cc(NC)ncn4)cc3)cc2C(F)(F)F)CC1", "Potency": "1620 nM (active)"},
      {"smiles": "C=C1C(=O)O[C@@H]2[C@H]3O[C@]3(C)CCC=C(C)CC[C@@H]12", "Potency": "2890 nM (active)"},
      {"smiles": "CC(C)c1c2cc(-c3ccnc(NC4CCC(NC5CCOCC5)CC4)n3)ccc2nn1C", "note": "(stereo not given)", "Potency": "145 nM (active)"},
      {"smiles": "COc1cc(C(=O)N2CCC(N3CCN(C)CC3)CC2)ccc1Nc1ncc2c(n1)N(C)c1ccccc1C(=O)N2C", "Potency": "6470 nM (active)"},
      {"smiles": "Fc1cccc(-n2cnc3c(NCc4nc5c(F)c(F)ccc5[nH]4)nc(N4CCOCC4)nc32)c1", "Potency": "289 nM (active)"},
      {"smiles": "CN1CCN(C(=O)c2ccc3cc(CCNc4ncnc5ccc(C#N)cc45)ccc3c2)CC1", "Potency": "inactive"},
      {"smiles": "O=C(CCCCCCC(=O)Nc1ccccc1)NO", "Potency": "914 nM (active)"},
      {"smiles": "CC(C)C[C@H](NC(=O)[C@H](Cc1ccccc1)NC(=O)c1cnccn1)B(O)O", "Potency": "25.7 nM (active)"}
    ]}
  ]
}
